Results filed as inconclusive are left out. Unmarked numbers belong to inactive results. Calls of active or inactive are those of the source. Calls follow the shape of the dose curve; as a rule, active = well fitted cell-killing curve with a large enough effect; inconclusive = small, poorly fitted or top-dose-only effect, or effect the other way; inactive = flat fitted curve, though single readings scatter.
% is scaled to controls: 0 for no effect and ±100 for the full control effect; potency is read from the fitted curve at half-maximal effect.

This assay deals with Tov112D. The assay can be described thus: Primary qHTS to identify gynecologic anti-cancer compounds using libraries of approved drugs and bioactive compounds (AID 1345084). Also: nearly all actives have a fitted effect of over 55% in size. As to conditions: Gynecologic cancer cell panel viability, ATPlite luminescence, 48 h; series mostly up to 57.5 µM; activity change, negative = cytotoxicity: at the top concentration. The method in brief: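 Cells, 1,000 per well, were allowed to settle for 16 h at 37 C before compound addition. Five concentrations were tested for 48 h, and viability was read by ATPlite luminescence after 15 min at room temperature.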
Consider `CCC(CC)C(c1ccc(Nc2nc3ccccc3s2)cc1)n1cncn1` (stereo not drawn), for which the Potency is 22.4 µM (active). Consider `O=C(C1CCCCC1)N(CCN1CCN(c2ccccc2O)CC1)c1ccccn1`, for which the “activity change, negative = cytotoxicity” value is -5.57%. Consider `COC1=CC(=O)C[C@@H](C)[C@@]12Oc1c(Cl)c(OC)cc(OC)c1C2=O`, for which the Potency is 0.1 µM (active). Regarding `CC(C)c1ccc(NC(=O)c2cccs2)c(-c2nc3ccccc3[nH]c2=O)c1`, the “activity change, negative = cytotoxicity” value is -16.2%. On the same count and under the same terms, for `CCCSc1nc(N[C@@H]2C[C@H]2c2ccc(F)c(F)c2)c2nnn([C@@H]3C[C@H](OCCO)[C@@H](O)[C@H]3O)c2n1` the value was -27.5%. The same measure, in the same setting: to `Cc1cc(C(C)Nc2ccccc2C(=O)O)c2nc(N3CCOCC3)cc(=O)n2c1` (stereo not drawn) belongs -5.34%; to `FC(F)(F)c1ccccc1-c1cc(C(F)(F)F)c2nc(C3=NOC4(CCCCC4)C3)[nH]c2c1`, -2.35%; to `Cc1cc(OCCCS(C)(=O)=O)cc(C)c1-c1cccc(COc2ccc(C3=CC(=O)NS3=O)cc2)c1` (stereo not drawn), 0.314%. For `N#C/C(=C1\Nc2ccccc2S1)c1ccnc(NCCc2cccnc2)n1`, the “activity change, negative = cytotoxicity” value was -23.5%.

In the case of `Cc1sc2c(c1C)C(c1ccc(Cl)cc1)=N[C@H](CC(=O)NCCCCNC(=O)COc1cccc3c1C(=O)N([C@H]1CCC(=O)NC1=O)C3=O)c1nnc(C)n1-2`, the “activity change, negative = cytotoxicity” value is -1.87%. Take `C/C(=C\Cc1c(O)c(Cl)c(C)c(C=O)c1O)CC/C=C(\C)[C@H]1CC(=O)C(C)(C)O1`: the “activity change, negative = cytotoxicity” value is -27.2% [at 25.3 µM]. Regarding `CCCn1ncc(CN2CCCC(C(=O)c3cccc(OC(C)C)c3)C2)c1C` (stereo not drawn), the “activity change, negative = cytotoxicity” value was -13.1%. For `CC(C)(O)C1Cc2c(ccc(C(=O)CCc3ccccc3)c2O)O1` (stereo not drawn), the Potency was 10 µM (active). The same measure, in the same setting: for `C[C@H](Oc1cc(-n2cnc3ccc(CN4CCN(C)CC4)cc32)sc1C(N)=O)c1ccccc1C(F)(F)F` the value was 7.94 µM (active). For `COc1cc2ncnc(Nc3ccc(O)c(Br)c3)c2cc1OC`, the “activity change, negative = cytotoxicity” value was -2.86%. Turning to `Nc1nc2c(ncn2C2OC3COP(=O)(O)OC3C2O)c(=O)[nH]1` (stereo not drawn), the “activity change, negative = cytotoxicity” value was -0.588%.

Turning to `CC1(C)SCCN(S(=O)(=O)c2ccc(Oc3ccncc3)cc2)[C@H]1C(=O)NO`, the “activity change, negative = cytotoxicity” value is -5.17%. With `CC(O)(C(=O)C1CC1(CO)COC1OC(CO)C(O)C(O)C1O)C1C(O)CC2C3CC=C4CC(O)CC(O)C4(C)C3C(O)CC21C` (stereo not drawn), the Potency was 0.562 µM (active).

Values taken from PubChem BioAssay (NCATS).
